For 10 molecules, outcome and AC50 results are on record in PubChem BioAssay (EPA / NIEHS).

For experiment [1], the target named is Bile acid receptor (Homo sapiens) (UniProt Q96RI1). Kind of experiment: ATG_FXR_TRANS: Attagene TRANS-FACTORIAL HepG2 Assay for Farnesoid X Receptor (FXR) (AID 2282979; active means hit-call score of the fitted dose curve at least 0.9, where 1 is the maximum;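 further: hits raise reporter mRNA above DMSO so AC50 marks FXR activation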). The note with it: HepG2 Attagene TRANS FXR-GAL4 reporter transcription. In short, it runs like this:
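HepG2 cells were transiently transfected with GAL4-UAS reporters driven by chimeric NR-Gal4 proteins and dosed for 24 h. Reporter mRNA was quantified by RT-PCR, fluorescent labelling, HpaI digestion and capillary electrophoresis, with gain of signal scored versus DMSO.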

Experiment [2] concerns the target Hepatocyte nuclear factor 4-alpha (Homo sapiens) (UniProt P41235). Kind of experiment: ATG_HNF4a_TRANS: Attagene TRANS-FACTORIAL HepG2 Assay for human Hepatocyte Nuclear Factor 4 alpha (HNF4a) (AID 2282982; active means hit-call score of the fitted dose curve at least 0.9, where 1 is the maximum). Particulars: HepG2 HNF4a transactivation reporter, mRNA readout. In short, it runs like this: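 In this trans-factorial format, a chimeric HNF4a-GAL4 fusion drives a GAL4-UAS reporter in transfected HepG2 liver cells. After 24 h treatment, reporter mRNA induction is measured by RT-PCR with capillary electrophoresis, relative to DMSO.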

Experiment [3] in a line: ATG_M_06_TRANS: Attagene TRANS-FACTORIAL HepG2 Assay for M06 Transcription Factor (Internal Marker) (AID 2282983; active means hit-call score of the fitted dose curve at least 0.9, where 1 is the maximum). Particulars: HepG2 Attagene TRANS M06 internal marker reporter. An outline of the steps:
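mRNA levels of a reporter transcript, quantified as FAM fluorescence on capillary electrophoresis, served as readout. HepG2 cells expressing exogenous GAL4-chimera reporter constructs were exposed for 24 h. Gain of signal over DMSO was evaluated.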

Experiment [4] has as its target Transcriptional activator Myb (Homo sapiens) (UniProt P10242). Nature of the experiment: ATG_Myb_CIS: Attagene CIS-FACTORIAL HepG2 Assay for human Myeloblastosis (Myb) Proto-Oncogene Transcription Factor (AID 2282986). Particulars: HepG2 Attagene CIS-FACTORIAL Myb reporter transcription; actives raise or lower the signal. An outline of the steps:
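Transiently transfected HepG2 cells, treated 24 h. Reporter mRNA quantified by RT-PCR/capillary electrophoresis; bidirectional fit relative to DMSO.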

The target in experiment [5] is Nuclear respiratory factor 1 (Homo sapiens) (UniProt Q16656). Nature of the experiment: ATG_NRF1_CIS: Attagene CIS-FACTORIAL HepG2 Assay for human Nuclear Respiratory Factor 1 (NRF1) Orphan Gene (AID 2282987). Particulars: HepG2 NRF1 cis-element reporter, Attagene multiplex; actives raise or lower the signal. An outline of the steps: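 Cells (HepG2, transient MRTU transfection) are exposed to compound for 24 h, then RNA isolated and reporter mRNA amplified and fluorescently labelled. Fragments are separated by capillary electrophoresis; signal change is fitted bidirectionally relative to DMSO.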

Experiment [6] can be described thus: ATG_NFI_CIS: Attagene CIS-FACTORIAL HepG2 Assay for human Nuclear Factor I (NFI) (AID 2282989). Particulars: HepG2 cis-regulatory reporter, NFI response element transcription; actives raise or lower the signal. An outline of the steps:
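Transfected HepG2 liver cells, exposed 24 h, supplied total RNA for oligo(dT) reverse transcription and reporter-specific PCR. Labelled, HpaI-cut fragments were sized by capillary electrophoresis; DMSO set the baseline for bidirectional fitting.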

Experiment [7] deals with Myc proto-oncogene protein (Homo sapiens) (UniProt P01106). Kind of experiment: ATG_Myc_CIS: Attagene CIS-FACTORIAL HepG2 Assay for human Myelocytomatosis (Myc) Proto-Oncogene Transcription Factor (AID 2282990). Particulars: HepG2, Attagene cis-reporter transcription factor activity; actives raise or lower the signal. An outline of the steps: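 HepG2 cells transiently transfected with multiple cis-promoter-driven reporter transcription units, so endogenous TF activity is read. After 24 h compound exposure, reporter mRNA was quantified by RT-PCR, 6-FAM labelling, HpaI digestion and capillary electrophoresis; bidirectional fit versus DMSO.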

Experiment [8] can be described thus: ATG_NRF2_ARE_CIS: Attagene CIS-FACTORIAL HepG2 Assay for human Nuclear Factor Erythroid 2 Related Factor 2 (NFR2) response to Antioxidant Response Elements (ARE) (AID 2282992). Particulars: HepG2 Attagene ARE/NRF2 reporter, transcription factor activity; actives raise or lower the signal. An outline of the steps:
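Using transiently transfected HepG2 cells exposed for 24 h, reporter mRNA levels were determined by RT-PCR with fluorescent primer extension and capillary electrophoresis, analysed for gain or loss of signal against DMSO.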

The nature of experiment [9]: ATG_Oct_MLP_CIS: Attagene CIS-FACTORIAL HepG2 Assay for human Octamer-Binding Transcription Factor (Oct) (AID 2282993). Particulars: HepG2 Attagene cis-factorial Oct reporter, mRNA; actives raise or lower the signal. An outline of the steps:
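Using HepG2 cells bearing transfected cis-reporter constructs, mRNA induction was read after 24 h by fluorescent RT-PCR and capillary electrophoresis, with DMSO defining baseline for gain- or loss-of-signal fits.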

Experiment [10] has as its target Cellular tumor antigen p53 (Homo sapiens) (UniProt P04637). Nature of the experiment: ATG_p53_CIS: Attagene CIS-FACTORIAL HepG2 Assay for human p53 Transcription Factor (AID 2282994). Particulars: HepG2 p53 cis-element reporter, Attagene mRNA; actives raise or lower the signal. An outline of the steps:
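In HepG2 cells, reporter transcription units under cis-regulatory promoters were transiently introduced. Following 24 h treatment, RNA was processed to labelled, digested cDNA fragments read by capillary electrophoresis; fitting was bidirectional versus DMSO.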

Experiment [11] addresses Oxysterols receptor LXR-alpha (Homo sapiens) (UniProt Q13133). Kind of experiment: ATG_LXRa_TRANS: Attagene TRANS-FACTORIAL HepG2 Assay for human Liver X Receptor alpha (LXRa) (AID 2282980; active means hit-call score of the fitted dose curve at least 0.9, where 1 is the maximum). Particulars: HepG2 Attagene TRANS reporter, LXRa transactivation. An outline of the steps:
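HepG2 cells transiently transfected with GAL4-UAS reporter units for chimeric NR-Gal4 proteins, exposed to chemicals for 24 h. Reporter mRNA quantified by RT-PCR and capillary electrophoresis; gain of signal fitted relative to DMSO.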

Experiment [12] deals with Oxysterols receptor LXR-beta (Homo sapiens) (UniProt P55055). Nature of the experiment: ATG_LXRb_TRANS: Attagene TRANS-FACTORIAL HepG2 Assay for human Liver X Receptor beta (LXRb) (AID 2282981; active means hit-call score of the fitted dose curve at least 0.9, where 1 is the maximum). Particulars: HepG2 Attagene TRANS GAL4-LXRb reporter, mRNA. In short, it runs like this:
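Measures induction of a Gal4-driven reporter transcript in HepG2 cells expressing an exogenous LXRb-Gal4 fusion. Cells are exposed to compound for 24 h before RNA isolation and RT-PCR with capillary electrophoresis detection.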

Experiment [13] in a line: ATG_M_32_TRANS: Attagene TRANS-FACTORIAL HepG2 Assay for M32 Transcription Factor (Internal Marker) (AID 2282984; active means hit-call score of the fitted dose curve at least 0.9, where 1 is the maximum;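 further: transcript level of a background control reporter unit measured by RT-PCR and capillary electrophoresis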). Particulars: HepG2 Attagene TRANS M32 internal marker reporter. In short, it runs like this: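 After 24 h dosing of transfected HepG2 cells, total RNA was reverse-transcribed, reporter sequences PCR-amplified, 6-FAM labelled by primer extension and HpaI-digested before capillary electrophoresis. Signal increase over DMSO was fitted.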

Experiment [14] concerns the target Nuclear receptor subfamily 4 group A member 2 (Homo sapiens) (UniProt P43354). Kind of experiment: ATG_NURR1_TRANS: Attagene TRANS-FACTORIAL HepG2 Assay for human Nuclear Receptor Related Protein 1 (NURR1) (AID 2282985; active means hit-call score of the fitted dose curve at least 0.9, where 1 is the maximum). The note with it: HepG2 Attagene TRANS reporter, mRNA readout. An outline of the steps: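 Chimeric NR-Gal4 fusion activity measured in HepG2 after 24 h treatment. Reporter transcripts detected by RT-PCR and capillary electrophoresis fluorescence; positive-direction curve fitting against DMSO.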

Experiment [15] in a line: ATG_NF_kB_CIS: Attagene CIS-FACTORIAL HepG2 Assay for human Nuclear Factor Kappa B (NF-kB) (AID 2282991). Particulars: HepG2 Attagene cis-factorial NF-kB reporter mRNA; actives raise or lower the signal. In short, it runs like this:
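Measures mRNA induction of an NF-kB-responsive cis-element reporter in HepG2 cells transfected with multiple reporter units, sampled 24 h post-dosing; quantified by fluorescence after RT-PCR and capillary electrophoresis, fitted for activation or inhibition against DMSO.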

Experiment [16] in a line: BSK_3C_TissueFactor: BioMAP Diversity Plus: 3C Assay for Tissue Factor Biomarker Activity (AID 2282997). The note with it: BioMAP 3C HUVEC, tissue factor biomarker readout; actives raise or lower the signal. In short, it runs like this:
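Tissue Factor measured by ELISA, 24 h after treatment of primary HUVEC in the BioMAP 3C setting.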

The nature of experiment [17]: BSK_3C_uPAR: BioMAP Diversity Plus: 3C Assay for Urokinase-type plasminogen activator receptor (uPAR) Biomarker Activity (AID 2282998). The note with it: BioMAP 3C HUVEC, uPAR biomarker ELISA; actives raise or lower the signal. In short, it runs like this:
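In this endothelial cell-based assay, human umbilical vein primary cells were treated with chemicals and harvested at 24 h. uPAR was quantified using ELISA, with gains or losses fitted relative to DMSO controls.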

Structures are written as SMILES. Inconclusive results are not listed. The source made the active and inactive calls. How the source made its calls, unless noted: active means hit-call score of the fitted dose curve at least 0.9, where 1 is the maximum; inactive means score below 0.9.

In general, AC50 refers to the midpoint of the concentration-response curve, whichever way the signal moves.

Sequence of Hepatocyte nuclear factor 4-alpha (Homo sapiens) (P41235 whole entry, looked up, the tested form may be a part): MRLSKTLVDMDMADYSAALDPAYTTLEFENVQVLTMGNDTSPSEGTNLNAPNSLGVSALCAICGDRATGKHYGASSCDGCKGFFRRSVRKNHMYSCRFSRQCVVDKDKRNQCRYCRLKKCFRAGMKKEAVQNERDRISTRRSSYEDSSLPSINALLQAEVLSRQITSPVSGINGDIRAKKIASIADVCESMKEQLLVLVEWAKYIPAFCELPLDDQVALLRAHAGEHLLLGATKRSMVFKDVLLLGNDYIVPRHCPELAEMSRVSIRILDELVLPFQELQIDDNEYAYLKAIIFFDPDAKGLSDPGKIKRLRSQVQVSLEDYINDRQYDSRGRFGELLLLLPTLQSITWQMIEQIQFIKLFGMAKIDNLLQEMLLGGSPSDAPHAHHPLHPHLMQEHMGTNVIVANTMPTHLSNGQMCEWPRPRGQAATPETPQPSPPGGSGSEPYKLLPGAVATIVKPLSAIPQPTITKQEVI
Sequence of Myc proto-oncogene protein (Homo sapiens) (P01106 whole entry, looked up): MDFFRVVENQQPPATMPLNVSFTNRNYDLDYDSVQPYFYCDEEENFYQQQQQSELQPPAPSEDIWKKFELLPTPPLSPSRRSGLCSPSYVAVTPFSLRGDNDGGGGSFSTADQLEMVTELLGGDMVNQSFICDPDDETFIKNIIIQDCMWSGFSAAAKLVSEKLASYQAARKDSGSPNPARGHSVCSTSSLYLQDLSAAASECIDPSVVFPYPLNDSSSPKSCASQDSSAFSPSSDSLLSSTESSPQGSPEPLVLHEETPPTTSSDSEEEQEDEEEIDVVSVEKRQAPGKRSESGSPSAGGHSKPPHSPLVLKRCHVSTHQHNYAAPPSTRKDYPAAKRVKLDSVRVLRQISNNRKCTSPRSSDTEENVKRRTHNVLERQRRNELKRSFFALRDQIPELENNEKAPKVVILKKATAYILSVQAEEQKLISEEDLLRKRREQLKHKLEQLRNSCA
Sequence of Nuclear respiratory factor 1 (Homo sapiens) (Q16656 whole entry, looked up, the tested form may be a part): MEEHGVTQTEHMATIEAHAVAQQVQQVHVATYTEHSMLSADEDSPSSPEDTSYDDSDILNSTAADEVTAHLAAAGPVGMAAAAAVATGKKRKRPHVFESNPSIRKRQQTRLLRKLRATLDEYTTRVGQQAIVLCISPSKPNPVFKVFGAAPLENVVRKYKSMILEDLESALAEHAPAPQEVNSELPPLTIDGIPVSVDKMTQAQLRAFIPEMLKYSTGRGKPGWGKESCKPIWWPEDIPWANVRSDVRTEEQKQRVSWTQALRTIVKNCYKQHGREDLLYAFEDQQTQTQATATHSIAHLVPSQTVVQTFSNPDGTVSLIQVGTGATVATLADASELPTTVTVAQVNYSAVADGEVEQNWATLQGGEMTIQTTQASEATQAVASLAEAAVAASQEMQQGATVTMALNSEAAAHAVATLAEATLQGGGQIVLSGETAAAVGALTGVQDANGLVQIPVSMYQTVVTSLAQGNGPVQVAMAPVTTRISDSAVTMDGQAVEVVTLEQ
Sequence of Oxysterols receptor LXR-beta (Homo sapiens) (P55055 whole entry, looked up, the tested form may be a part): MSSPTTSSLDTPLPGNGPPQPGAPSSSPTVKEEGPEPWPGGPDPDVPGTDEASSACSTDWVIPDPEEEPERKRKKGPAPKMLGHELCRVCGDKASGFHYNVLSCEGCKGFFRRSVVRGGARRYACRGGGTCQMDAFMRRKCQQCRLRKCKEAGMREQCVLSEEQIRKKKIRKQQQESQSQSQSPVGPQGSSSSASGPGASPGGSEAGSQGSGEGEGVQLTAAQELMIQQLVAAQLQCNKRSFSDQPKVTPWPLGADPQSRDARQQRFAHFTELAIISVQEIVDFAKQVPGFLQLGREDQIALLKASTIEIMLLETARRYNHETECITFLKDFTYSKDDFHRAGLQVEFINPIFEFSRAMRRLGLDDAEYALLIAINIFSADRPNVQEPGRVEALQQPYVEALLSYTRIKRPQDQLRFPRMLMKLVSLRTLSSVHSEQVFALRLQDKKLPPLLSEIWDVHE
Sequence of Cellular tumor antigen p53 (Homo sapiens) (P04637 whole entry, looked up, the tested form may be a part): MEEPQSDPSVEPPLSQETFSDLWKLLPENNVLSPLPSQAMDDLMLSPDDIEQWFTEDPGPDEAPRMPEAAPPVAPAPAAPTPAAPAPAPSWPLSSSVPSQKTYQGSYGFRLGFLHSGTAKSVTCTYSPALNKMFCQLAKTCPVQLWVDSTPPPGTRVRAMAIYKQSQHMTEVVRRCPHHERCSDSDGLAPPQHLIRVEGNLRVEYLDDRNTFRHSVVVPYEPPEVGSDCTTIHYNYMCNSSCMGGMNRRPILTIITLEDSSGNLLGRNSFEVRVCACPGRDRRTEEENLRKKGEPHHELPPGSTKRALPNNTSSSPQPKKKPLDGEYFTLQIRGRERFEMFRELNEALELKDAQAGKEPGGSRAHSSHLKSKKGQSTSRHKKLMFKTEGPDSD
Sequence of Oxysterols receptor LXR-alpha (Homo sapiens) (Q13133 whole entry, looked up, the tested form may be a part): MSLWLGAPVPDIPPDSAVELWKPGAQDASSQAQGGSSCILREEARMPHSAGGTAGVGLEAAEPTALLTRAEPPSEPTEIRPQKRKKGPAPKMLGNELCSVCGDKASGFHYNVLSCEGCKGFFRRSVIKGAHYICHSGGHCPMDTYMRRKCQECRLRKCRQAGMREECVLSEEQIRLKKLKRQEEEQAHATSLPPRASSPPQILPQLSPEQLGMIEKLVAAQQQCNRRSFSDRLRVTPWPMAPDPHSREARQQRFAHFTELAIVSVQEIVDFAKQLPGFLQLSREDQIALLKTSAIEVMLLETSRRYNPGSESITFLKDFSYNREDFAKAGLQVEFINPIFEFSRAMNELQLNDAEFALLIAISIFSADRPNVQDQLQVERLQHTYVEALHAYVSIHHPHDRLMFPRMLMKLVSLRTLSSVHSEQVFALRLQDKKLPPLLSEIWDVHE
Sequence of Transcriptional activator Myb (Homo sapiens) (P10242 whole entry, looked up): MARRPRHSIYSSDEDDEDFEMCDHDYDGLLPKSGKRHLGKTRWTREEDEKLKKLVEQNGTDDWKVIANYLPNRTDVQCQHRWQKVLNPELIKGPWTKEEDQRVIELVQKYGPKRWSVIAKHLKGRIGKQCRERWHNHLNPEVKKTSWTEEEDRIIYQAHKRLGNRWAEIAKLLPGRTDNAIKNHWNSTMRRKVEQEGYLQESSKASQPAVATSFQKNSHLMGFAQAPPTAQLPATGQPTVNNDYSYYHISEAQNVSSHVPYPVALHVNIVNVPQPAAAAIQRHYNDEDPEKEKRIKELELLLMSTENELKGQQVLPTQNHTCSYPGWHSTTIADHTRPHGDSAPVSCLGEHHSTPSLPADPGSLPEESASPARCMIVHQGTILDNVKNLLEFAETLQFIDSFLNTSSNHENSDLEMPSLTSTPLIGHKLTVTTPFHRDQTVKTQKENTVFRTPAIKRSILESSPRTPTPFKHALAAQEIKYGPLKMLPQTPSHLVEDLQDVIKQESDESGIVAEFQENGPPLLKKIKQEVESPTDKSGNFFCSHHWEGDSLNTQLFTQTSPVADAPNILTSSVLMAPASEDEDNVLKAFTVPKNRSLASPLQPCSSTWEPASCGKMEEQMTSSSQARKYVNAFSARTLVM
Sequence of Bile acid receptor (Homo sapiens) (Q96RI1 whole entry, looked up, the tested form may be a part): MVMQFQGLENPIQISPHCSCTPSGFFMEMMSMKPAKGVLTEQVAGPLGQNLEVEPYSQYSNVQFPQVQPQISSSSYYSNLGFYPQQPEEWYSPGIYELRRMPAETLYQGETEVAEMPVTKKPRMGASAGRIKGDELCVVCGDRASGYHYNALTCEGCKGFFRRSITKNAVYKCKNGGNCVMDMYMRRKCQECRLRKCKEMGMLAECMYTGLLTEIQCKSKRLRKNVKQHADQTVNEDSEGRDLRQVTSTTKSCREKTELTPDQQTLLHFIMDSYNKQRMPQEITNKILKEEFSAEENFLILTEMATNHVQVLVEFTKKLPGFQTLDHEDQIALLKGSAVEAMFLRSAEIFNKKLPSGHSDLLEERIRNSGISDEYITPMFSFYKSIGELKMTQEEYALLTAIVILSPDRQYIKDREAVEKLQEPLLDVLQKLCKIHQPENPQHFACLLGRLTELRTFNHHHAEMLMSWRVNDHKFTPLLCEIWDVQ
Sequence of Nuclear receptor subfamily 4 group A member 2 (Homo sapiens) (P43354 whole entry, looked up, the tested form may be a part): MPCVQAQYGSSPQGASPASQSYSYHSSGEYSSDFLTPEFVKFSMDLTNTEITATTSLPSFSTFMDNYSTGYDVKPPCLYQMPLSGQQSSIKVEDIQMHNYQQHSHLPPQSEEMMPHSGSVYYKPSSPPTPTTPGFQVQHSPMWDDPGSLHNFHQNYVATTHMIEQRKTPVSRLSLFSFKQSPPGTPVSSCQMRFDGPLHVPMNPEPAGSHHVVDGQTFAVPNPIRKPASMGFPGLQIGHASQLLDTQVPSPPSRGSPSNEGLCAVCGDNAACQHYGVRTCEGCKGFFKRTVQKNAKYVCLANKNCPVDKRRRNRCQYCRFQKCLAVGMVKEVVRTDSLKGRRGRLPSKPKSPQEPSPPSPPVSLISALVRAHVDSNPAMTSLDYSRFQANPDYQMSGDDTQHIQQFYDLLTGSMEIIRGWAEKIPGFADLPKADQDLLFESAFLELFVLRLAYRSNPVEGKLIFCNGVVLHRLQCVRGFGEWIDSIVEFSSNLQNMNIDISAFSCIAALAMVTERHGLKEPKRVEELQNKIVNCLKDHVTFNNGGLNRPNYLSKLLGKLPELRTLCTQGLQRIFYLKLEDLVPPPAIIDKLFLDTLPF

Take `CCCCC/C=C\C/C=C\CCCCCCCC(=O)O`: the call in experiment [1], in [2], in [3], in experiment [4], in [5] and in experiment [7] was inactive. Further, the result in experiment [9] and in experiment [10] was inactive. In addition, the AC50 in experiment [6] is 163 µM (active); in experiment [8], 51.6 µM (active).

As to `C=C(C)C1CC=C(C)CC1` (stereo not drawn), the molecule was called inactive in experiment [11], in experiment [12], in [3], in experiment [13], in [4] and in experiment [5]. Moreover, the molecule was called inactive in experiment [6], in experiment [7], in experiment [8], in [9] and in [10].

As for `CCOC(=O)c1ccc(C)cc1`, the call in experiment [11], in [12], in experiment [2], in [3], in experiment [14] and in [4] was inactive. Also, the molecule was called inactive in experiment [5], in [6], in experiment [7], in experiment [8], in [9] and in experiment [10].

Consider `NNS(=O)(=O)c1ccc(Oc2ccc(S(=O)(=O)NN)cc2)cc1`, for which the outcome in experiment [11], in experiment [12], in [2], in [14], in experiment [4] and in [5] was inactive. Besides, the outcome in experiment [6], in experiment [7], in [8], in experiment [9] and in experiment [10] was inactive.

In the case of `CCCC/C=C/C=C\C=O`, the outcome in [1], in [12], in experiment [13], in experiment [4], in experiment [5] and in experiment [6] was inactive. For the same molecule, the molecule was classed as inactive in [7] and in experiment [9]. In addition, the AC50 in experiment [15] was 63.8 µM (active); in experiment [8], 41.3 µM (active); in [10], 165 µM (active).

`CC(=O)/C=C/C1C(C)=CCCC1(C)C` (stereo not drawn): the outcome in experiment [1], in experiment [4], in experiment [5], in [6], in experiment [7] and in experiment [9] was inactive.

`CC1=CC=C(C(C)C)CC1`: the molecule was called inactive in experiment [11], in experiment [2], in experiment [3], in [4], in [5] and in experiment [6]. For the same molecule, the call in [7], in experiment [9], in [10], in [16] and in experiment [17] was inactive.

Take `Cc1ccc(C)c(OCCCC(C)(C)C(=O)O)c1`: the call in experiment [11], in experiment [12], in experiment [2], in experiment [4], in [5] and in experiment [6] was inactive. In addition, the outcome in experiment [7], in experiment [8] and in experiment [9] was inactive.

As to `CCOB(OCC)OCC`, the molecule was called inactive in experiment [1], in experiment [3], in experiment [13], in [4], in experiment [5] and in [6]. The molecule was called inactive in experiment [7], in [15], in experiment [8], in [9] and in experiment [10].

With `CCc1occc(=O)c1O`, the call in experiment [1], in experiment [3], in [13], in [4], in experiment [5] and in [6] was inactive. The molecule was classed as inactive in experiment [7], in experiment [15], in [8], in [9] and in experiment [10].
